# From PubChem BioAssay (NCI)
# Compounds without any hit were thinned out: in the full panel of roughly 83,000, 20% have a hit.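 Assay: single dose, 48 h. Readout: percent growth (0 = no net growth; negative = cell death). Active: <10.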 Activity calls are given as the source filed them.
# System: IGROV1 ovarian
# Experiment: NCI-60 one-dose screen, 48 h (100 = growth as untreated, 0 = no growth, -100 = all killed)
# Settings: 10 µM unless noted
row,SMILES,growth
1,S=c1[nH]nc2ccccn12,115% (inactive)
2,N#CC1C(=N)Cc2ccccc2-c2ccccc21 (stereo not given),45.7% (inactive)
3,COc1c(N)c2c(c([N+](=O)[O-])c1OC)C(=O)OC2,105% (inactive)
4,CC(=O)O[C@H]1CC[C@@]2(C)C(=CC[C@@H]3[C@@H]2CC[C@]2(C)C(=O)N(O)C(=O)C[C@@H]32)C1,83.3% (inactive)
5,C/C(=N\NC(=O)C(C)SC(C)C(=O)N/N=C(\C)c1cccnc1)c1cccnc1 (stereo not given),102% (inactive)
6,Cc1cc(Nc2ccc(F)cc2)nc(N2CCN(c3ccnc4cc(Cl)ccc34)CC2)n1,31.6% (inactive)
7,COC(=O)[C@@H]1[C@H]2C[C@H]3c4[nH]c5cc(OC)ccc5c4CCN3C[C@@H]2C[C@H](OC(=O)/C=C/c2ccnc(OC)c2)[C@H]1OC,83.2% (inactive)
8,Fc1cccc(-c2[nH]nc3nc(Nc4cccnc4)sc23)c1,51.4% (inactive)
9,O=C(c1ccccc1)C(CN1CCOCC1)c1ccccc1 (stereo not given),7.53% (active)
10,CCOc1ccc(NC(=O)c2ccccc2-c2ccccc2C(=O)O)cc1,110% (inactive)
11,Cc1ccc(Nc2c(C(N)=O)cnc3ccc(S(=O)(=O)Nc4cc(C)on4)cc23)cc1,101% (inactive)
12,Cn1cc(-c2csc(-c3cn(C(=O)OC(C)(C)C)c4ccc(Br)cc34)n2)c2cccnc21,93.2% (inactive)
13,CC1=CC(=O)N(c2cccc3c(N4C(=O)C=C(C)C4=O)cccc23)C1=O,76.3% (inactive)
14,Cn1cc(-c2nc(-c3cn(C)c4ncccc34)cs2)c2ccccc21,45% (inactive)
15,O=C(/C=C/c1cccc(O)c1)c1ccccc1O,66.7% (inactive)
16,Cc1cc(C)nc(NC(N)=NCCc2ccccc2)n1,40% (inactive)
17,O=C(N/N=C\c1ccccc1O)C1CC1,95% (inactive)
18,CC(C)=CCC/C(C)=C/CC/C(C)=C/CC/C(C)=C/CSC[C@H](NC(=O)CCCCCN1CCN(C)CC1)C(=O)NC1CCCCC1,80.6% (inactive)
19,Oc1cccc2oc(=S)[nH]c12,110% (inactive)

row,SMILES,growth
1,COc1ccc(C(=O)c2cc(OC)c(OC)c(OC)c2)cc1/C=C/C(=O)c1cc(OC)c(OC)c(OC)c1,95.9% (inactive)
2,Clc1ccc2[nH]cc(-c3nc(-c4c[nH]c5ncccc45)cs3)c2c1,32.8% (inactive)
3,COc1ccc2[nH]cc(-c3nc(-c4c[nH]c5ncccc45)cs3)c2c1,30.7% (inactive)
4,C#Cc1cc2c(N)c(C(=O)c3cc(OC)c(OC)c(OC)c3)[nH]c2cc1OC,32.6% (inactive)
5,COc1cc2[nH]c(C(=O)c3cc(OC)c(OC)c(OC)c3)c(N)c2cc1C#CCO,22.9% (inactive)
6,Cn1c2c(c3ccc(Cl)cc31)-n1cccc1C2=O,69.9% (inactive)
7,Cn1cc(-c2nc(-c3cn(C)c4ncccc34)cs2)c2cc(F)ccc21,44.2% (inactive)
8,Oc1ccccc1/C=N\NC(=S)Nc1ccc(F)cc1,20% (inactive)
9,CC1c2ccccc2N(S(=O)(=O)c2ccccc2)C1C (stereo not given),92.4% (inactive)
10,CC(C)=CCC/C(C)=C/CC/C(C)=C/CSC[C@H](NC(=O)CCCCCN1CCN(C)CC1)C(=O)NC1CCCCCC1,69.8% (inactive)
11,O=[N+]([O-])c1ccc(/C=N\Nc2ccccc2)cc1,78% (inactive)
12,C(=C\c1c[nH]c2ccccc12)/c1ccc2ccccc2n1,47.8% (inactive)
13,Cn1cc(-c2csc(-c3c[nH]c4ccc(F)cc34)n2)c2cccnc21,41.6% (inactive)
14,Nc1c(Cl)cc(N=Nc2ccccc2)cc1Cl,12.5% (inactive)
15,CC(=O)O[C@H]1CC[C@@]2(C)[C@@H](CC[C@@H]3[C@@H]2CC(=O)[C@@]2(C)[C@H]3C[C@@H](C3CCCC3=O)[C@@H]2C(C)=O)C1 (stereo not given in full),98.1% (inactive)
16,CC(=O)Oc1ccccc1C(=O)/C=C/c1cccc([N+](=O)[O-])c1,37.3% (inactive)
17,O=C(O)c1cccc2c1C(=O)N(c1ccc3c(c1)Cc1ccccc1-3)C2=O,125% (inactive)
18,Brc1ccc2[nH]cc(-c3nc(-c4c[nH]c5ncccc45)cs3)c2c1,23.1% (inactive)

# System: OVCAR-3 ovarian
# Experiment: as above
# Settings: 10 µM unless noted
row,SMILES,growth
1,S=c1[nH]nc2ccccn12,124% (inactive)
2,N#CC1C(=N)Cc2ccccc2-c2ccccc21 (stereo not given),41.6% (inactive)
3,COc1c(N)c2c(c([N+](=O)[O-])c1OC)C(=O)OC2,105% (inactive)
4,CC(=O)O[C@H]1CC[C@@]2(C)C(=CC[C@@H]3[C@@H]2CC[C@]2(C)C(=O)N(O)C(=O)C[C@@H]32)C1,102% (inactive)
5,C/C(=N\NC(=O)C(C)SC(C)C(=O)N/N=C(\C)c1cccnc1)c1cccnc1 (stereo not given),114% (inactive)
6,Cc1cc(Nc2ccc(F)cc2)nc(N2CCN(c3ccnc4cc(Cl)ccc34)CC2)n1,24.1% (inactive)
7,COC(=O)[C@@H]1[C@H]2C[C@H]3c4[nH]c5cc(OC)ccc5c4CCN3C[C@@H]2C[C@H](OC(=O)/C=C/c2ccnc(OC)c2)[C@H]1OC,90.3% (inactive)
8,Fc1cccc(-c2[nH]nc3nc(Nc4cccnc4)sc23)c1,-18.3% (active)
9,O=C(c1ccccc1)C(CN1CCOCC1)c1ccccc1 (stereo not given),-10.7% (active)
10,CCOc1ccc(NC(=O)c2ccccc2-c2ccccc2C(=O)O)cc1,110% (inactive)
11,Cc1ccc(Nc2c(C(N)=O)cnc3ccc(S(=O)(=O)Nc4cc(C)on4)cc23)cc1,103% (inactive)
12,Cn1cc(-c2csc(-c3cn(C(=O)OC(C)(C)C)c4ccc(Br)cc34)n2)c2cccnc21,98.3% (inactive)
13,CC1=CC(=O)N(c2cccc3c(N4C(=O)C=C(C)C4=O)cccc23)C1=O,-16.2% (active)
14,Cn1cc(-c2nc(-c3cn(C)c4ncccc34)cs2)c2ccccc21,-17.8% (active)
15,O=C(/C=C/c1cccc(O)c1)c1ccccc1O,93.5% (inactive)
16,Cc1cc(C)nc(NC(N)=NCCc2ccccc2)n1,33.5% (inactive)
17,O=C(N/N=C\c1ccccc1O)C1CC1,102% (inactive)
18,CC(C)=CCC/C(C)=C/CC/C(C)=C/CC/C(C)=C/CSC[C@H](NC(=O)CCCCCN1CCN(C)CC1)C(=O)NC1CCCCC1,91.1% (inactive)
19,Oc1cccc2oc(=S)[nH]c12,125% (inactive)

row,SMILES,growth
1,COc1ccc(C(=O)c2cc(OC)c(OC)c(OC)c2)cc1/C=C/C(=O)c1cc(OC)c(OC)c(OC)c1,99.3% (inactive)
2,Clc1ccc2[nH]cc(-c3nc(-c4c[nH]c5ncccc45)cs3)c2c1,55.9% (inactive)
3,O=C(NC1=CC(=O)c2ccccc2C1=O)c1ccccc1,-82.5% (active)
4,COc1ccc2[nH]cc(-c3nc(-c4c[nH]c5ncccc45)cs3)c2c1,50.6% (inactive)
5,C#Cc1cc2c(N)c(C(=O)c3cc(OC)c(OC)c(OC)c3)[nH]c2cc1OC,0.789% (active)
6,COc1cc2[nH]c(C(=O)c3cc(OC)c(OC)c(OC)c3)c(N)c2cc1C#CCO,-17.8% (active)
7,Cn1c2c(c3ccc(Cl)cc31)-n1cccc1C2=O,104% (inactive)
8,Cn1cc(-c2nc(-c3cn(C)c4ncccc34)cs2)c2cc(F)ccc21,1.46% (active)
9,Oc1ccccc1/C=N\NC(=S)Nc1ccc(F)cc1,34.4% (inactive)
10,CC1c2ccccc2N(S(=O)(=O)c2ccccc2)C1C (stereo not given),98.1% (inactive)
11,CC(C)=CCC/C(C)=C/CC/C(C)=C/CSC[C@H](NC(=O)CCCCCN1CCN(C)CC1)C(=O)NC1CCCCCC1,76.6% (inactive)
12,O=[N+]([O-])c1ccc(/C=N\Nc2ccccc2)cc1,82.5% (inactive)
13,C(=C\c1c[nH]c2ccccc12)/c1ccc2ccccc2n1,69.3% (inactive)
14,Cn1cc(-c2csc(-c3c[nH]c4ccc(F)cc34)n2)c2cccnc21,-2.33% (active)
15,Nc1c(Cl)cc(N=Nc2ccccc2)cc1Cl,84.6% (inactive)
16,CC(=O)O[C@H]1CC[C@@]2(C)[C@@H](CC[C@@H]3[C@@H]2CC(=O)[C@@]2(C)[C@H]3C[C@@H](C3CCCC3=O)[C@@H]2C(C)=O)C1 (stereo not given in full),115% (inactive)
17,CC(=O)Oc1ccccc1C(=O)/C=C/c1cccc([N+](=O)[O-])c1,66.4% (inactive)
18,O=C(O)c1cccc2c1C(=O)N(c1ccc3c(c1)Cc1ccccc1-3)C2=O,122% (inactive)
19,Brc1ccc2[nH]cc(-c3nc(-c4c[nH]c5ncccc45)cs3)c2c1,52.4% (inactive)
